The structures appear in SMILES notation. Results filed as inconclusive are left out. Activity calls are given as the source filed them. The call rests on the fitted dose curve; in most records, active means well fitted cell-killing curve with a large enough effect in the repeat runs; inconclusive means weak or mixed curves; inactive means no such curve, though single readings can be large or run the other way.
On the % scale 0 is the no-effect control and ±100 the full control effect.

The nature of this assay: qHTS assay to identify small molecule agonists of the peroxisome proliferator-activated receptor delta (PPARd) signaling pathway - cell viability counter screen (AID 743211). Further: nearly all actives have a fitted effect of over 55% in size. The conditions noted are these: PPARd-bla HEK293H viability, CellTiter-Glo luminescence, 17 h; series mostly up to 62.6 µM. An excerpt:
U.S. Tox21 Program National Center for Advancing Translational Sciences [NCATS] NIH Chemical Genomics Center [NCGC] U.S. Environmental Protection Agency [EPA] National Institutes of Environmental Health Sciences [NIEHS] National Toxicology Program [NTP] U.S. Food and Drug Administration [FDA] Tox21 Assay Overview: The peroxisome proliferator-activated receptors (PPARs) are lipid-activated transcription factors of the nuclear receptor superfamily with three distinct subtypes namely PPAR alpha, PPAR delta (PPARd) and PPAR gamma. All these subtypes heterodimerizes with Retinoid X receptor (RXR) and have different physiological functions. […] To identify the compounds that activate PPAR-delta signaling, GeneBLAzer PPAR delta UAS-bla HEK293H cell line (Invitrogen, Carlsbad, CA, USA) containing a beta-lactamase reporter gene under the control of an Upstream Activator Sequence (UAS) was used to screen the Tox21 compound library. The cytotoxicity of the Tox21 compound library against the PPARd-bla cell line was tested in parallel by measuring the cell viability using CellTiter-Glo assay (Promega, Madison, WI) in the same wells.
Tox21 Assay Protocol Summary: PPARd-bla cells were dispensed at 3000 cells/6uL/well in 1536-well black wall/clear bottom plates using a Multidrop Combi (Thermo Fisher Scientific, Waltham, MA) dispenser. After the assay plates were incubated at 37 C and 5% CO2 for 5 h, 23 nL of compounds dissolved in DMSO, positive controls or DMSO only was transferred to the assay plate by a Pintool station (Kalypsys, San Diego, CA). The assay plates were incubated at 37C for 17 h. After 1 uL of LiveBLAzerTM B/G FRET substrate was added using a Bioraptr Flying Reagent Dispenser (FRD) workstation (Beckman Coulter, Indianapolis, IN, USA), the plates were incubated at room temperature for 2 h, and fluorescence intensity was measured by an Envision plate reader (PerkinElmer, Shelton, CT). For cell viability readout that measures cytotoxicity, 3 ul/well of CellTiter-Glo reagent was added into the assay plates using a Bioraptr FRD. After 30 min incubation at room temperature, the luminescence intensity in the plates was measured using a ViewLux plate reader (PerkinElmer).
Turning to `CCNC(=O)C(C)OC(=O)Nc1ccccc1` (stereo not given), the outcome was inactive.

Regarding `CC(C)CC(O)Cc1ccccc1` (stereo not given), the call was inactive.

Consider `c1coc(Cn2cccc2)c1`, for which the result was inactive.

In the case of `C[C@@H]1CC[C@@]2(OC1)O[C@H]1C[C@H]3[C@@H]4CC[C@H]5C[C@@H](O)CC[C@]5(C)[C@H]4CC(=O)[C@]3(C)[C@H]1[C@@H]2C`, the activity change, negative = cytotoxicity is 5.8% [at 5.95 µM] (inactive).

On to `CC(=O)OC/C=C(/C)CCC=C(C)C`, for which the compound was called inactive.

As to `C/C(Cl)=C/CCl`, the compound was called inactive.

As to `NNC(=O)OCc1ccccc1`, the outcome was inactive.

For `CCCCCCCOC(C)=O`, the call was inactive.

As to `Cc1nc2ccc(Cl)cc2[nH]1`, the compound was called inactive.

`Cc1ccc(Br)cc1`: the call was inactive.

In the case of `O=S(=O)(O)c1ccc(Cl)cc1`, the result was inactive.

Take `O=C1CC2(CCCC2)CC(=O)N1CCNCC1COc2ccccc2O1` (stereo not given): the outcome was inactive.

As to `CCCCN1C(=O)c2ccccc2C1=O`, the compound was classed as inactive.

On to `C=CC(=O)OCCOCCOCC`, for which the compound was classed as inactive.

On to `O=C[C@@H](O)[C@H](O)[C@H](O)CO`, for which the call was inactive.

On to `C=CCON/C(CCC)=C1\C(=O)CC(C)(C)C(C(=O)OC)=C1O`, for which the result was inactive.

Consider `CC(C)C(=O)Nc1cccc(C2CN3CCSC3=N2)c1` (stereo not given), for which the call was inactive.

With `CCCC(=O)CC`, the compound was classed as inactive.

For `Cc1cc(O)c(Cl)cc1C`, the compound was called inactive.

Consider `Cc1cccc(N)n1`, for which the compound was called inactive.

On to `COC(=O)c1cc(Cl)c(NC(C)=O)cc1OC`, for which the result was inactive.

Take `C=C(C)C(=O)OCCCC`: the compound was classed as inactive.

As for `CNC(=O)c1c(I)c(NC(C)=O)c(I)c(C(=O)O)c1I`, the call was inactive.

On to `CCOC(=O)CC`, for which the outcome was inactive.

Turning to `N=C(N)N`, the compound was classed as inactive.

With `CC(CN1CC(=O)NC(=O)C1)N1CC(=O)NC(=O)C1` (stereo not given), the outcome was inactive.

On to `C[C@]12C=CC(=O)C=C1[C@@H](F)C[C@@H]1[C@@H]2[C@@H](O)C[C@@]2(C)[C@H]1CC[C@]2(O)C(=O)CO`, for which the outcome was inactive.

Regarding `CCCCC(CC)CCC(CC(C)C)OS(=O)(=O)O` (stereo not given), the compound was called inactive.

With `Nc1cc(S(=O)(=O)O)ccc1O`, the result was inactive.

With `CCOC(=O)c1ccc(N(C)C)cc1`, the compound was called inactive.

On to `COc1cnc(NS(=O)(=O)c2ccc(N)cc2)nc1`, for which the compound was called inactive.

Regarding `CC/C=C\CCCCCCCCCCOC(C)=O`, the outcome was inactive.

Consider `COC(=O)c1ccc(C(=O)O)cc1`, for which the compound was called inactive.

As to `CNCCc1ccccn1`, the compound was called inactive.

`CC(=O)c1ccc2ccc3ccccc3c2c1`: the compound was classed as inactive.

Take `C=CCOC(=O)CCCCCCCC`: the outcome was inactive.

With `CC(C)OC(=O)C(C(=O)OC(C)C)=C1SC=CS1`, the call was inactive.

On to `COc1ccc(Cl)cc1C`, for which the compound was classed as inactive.

For the compound `CCCCS`, the compound was classed as inactive.

As to `Cc1ccc(N)nc1`, the result was inactive.
